Values joined by “and” are separate entries in the source; they are usually repeats but may differ in a detail not shown here. Identical values can stand only once. The campaign covered roughly 5,500 compounds. About 2,000 (36%) were called active. Roughly 18% stayed inconclusive and do not appear here. The list shows a part of the results. Unmarked numbers belong to inactive results. No stated cut-off is given here; in the data, active means normalized growth mostly below about 0.91 (no sharp cut-off); inconclusive means no clear call, values can overlap the other calls; inactive means mostly above about 0.92.
Assay: chemical genetic growth profiling, strain panel (AID 1159580);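 further: tested at 20 µM; growth read once vehicle control cultures reached saturation at 30 °C; 1 = growth at the plate median or of vehicle wells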
Conditions: S. cerevisiae deletion strains, growth OD

COc1ccc2c(c1)OCC(Cc1ccc(OC)c(O)c1)C2=O (configuration not stated)
normalized growth (locus YAL013W, strain DEP1, stronger effect = lower value): 0.955
normalized growth (locus YAL021C, strain ccr4, stronger effect = lower value): 0.993
normalized growth (locus YAL026C, strain drs2, stronger effect = lower value): 0.965
normalized growth (locus YAL030W, strain snc1, stronger effect = lower value): 0.953
normalized growth (locus YBL061C, strain skt5, stronger effect = lower value): 0.961
normalized growth (locus YBR009C, strain hhf1, stronger effect = lower value): 0.903 (active)
normalized growth (locus YBR021W, strain FUR4, stronger effect = lower value): 0.873
normalized growth (locus YBR023C, strain chs3, stronger effect = lower value): 0.929
normalized growth (locus YBR171W, strain sec66, stronger effect = lower value): 0.937
normalized growth (locus YBR229C, strain ROT2, stronger effect = lower value): 0.98
normalized growth (locus YBR231C, strain swc5, stronger effect = lower value): 0.968
normalized growth (locus YBR279W, strain paf1, stronger effect = lower value): 0.979
normalized growth (locus YCL011C, strain gbp2, stronger effect = lower value): 0.922
normalized growth (locus YCL016C, strain dcc1, stronger effect = lower value): 0.939
normalized growth (locus YCL029C, strain bik1, stronger effect = lower value): 0.952
normalized growth (locus YCL061C, strain MRC1, stronger effect = lower value): 0.933
normalized growth (locus YCL069W, strain vba3, stronger effect = lower value): 0.956
normalized growth (locus YCR088W, strain abp1, stronger effect = lower value): 0.963
normalized growth (locus YDL005C, strain med2, stronger effect = lower value): 0.959
normalized growth (locus YDL035C, strain GPR1, stronger effect = lower value): 0.972
normalized growth (locus YDL040C, strain nat1, stronger effect = lower value): 0.967
normalized growth (locus YDL074C, strain BRE1, stronger effect = lower value): 0.937
normalized growth (locus YDL101C, strain DUN1, stronger effect = lower value): 0.942
normalized growth (locus YDL185W, strain tfp1, stronger effect = lower value): 0.961
normalized growth (locus YDL192W, strain arf1, stronger effect = lower value): 0.958
normalized growth (locus YDR001C, strain nth1, stronger effect = lower value): 0.959
normalized growth (locus YDR069C, strain doa4, stronger effect = lower value): 1.01
normalized growth (locus YDR101C, strain arx1, stronger effect = lower value): 0.972
normalized growth (locus YDR137W, strain rgp1, stronger effect = lower value): 0.974
normalized growth (locus YDR159W, strain sac3, stronger effect = lower value): 0.867
normalized growth (locus YDR162C, strain NBP2, stronger effect = lower value): 0.982
normalized growth (locus YDR195W, strain ref2): 1.23 [resistant] (active)
normalized growth (locus YDR297W, strain sur2, stronger effect = lower value): 0.963
normalized growth (locus YDR318W, strain mcm21, stronger effect = lower value): 0.93
normalized growth (locus YDR334W, strain swr1, stronger effect = lower value): 0.977
normalized growth (locus YDR335W, strain msn5, stronger effect = lower value): 0.973
normalized growth (locus YDR388W, stronger effect = lower value): 0.967
normalized growth (locus YDR392W, strain spt3, stronger effect = lower value): 0.449 (active)
normalized growth (locus YDR502C, strain sam2, stronger effect = lower value): 0.909 (active)
normalized growth (locus YEL003W, strain gim4, stronger effect = lower value): 0.933
normalized growth (locus YEL037C, strain rad23, stronger effect = lower value): 0.964
normalized growth (locus YEL061C, strain CIN8 (second series), stronger effect = lower value): 0.968
normalized growth (locus YEL061C, strain CIN8, stronger effect = lower value): 0.978
normalized growth (locus YER015W, strain faa2, stronger effect = lower value): 0.961
normalized growth (locus YER016W, strain bim1, stronger effect = lower value): 0.965
normalized growth (locus YER110C, stronger effect = lower value): 0.931
normalized growth (locus YER111C, strain swi4, stronger effect = lower value): 0.962
normalized growth (locus YER155C, strain BEM2 (second series), stronger effect = lower value): 0.757 (active)
normalized growth (locus YER155C, strain BEM2, stronger effect = lower value): 0.963
normalized growth (locus YER167W, strain BCK2, stronger effect = lower value): 0.981
normalized growth (locus YFR010W, strain ubp6, stronger effect = lower value): 0.989
normalized growth (locus YGL078C, strain dbp3, stronger effect = lower value): 0.92 (active)
normalized growth (locus YGL086W, strain mad1, stronger effect = lower value): 0.934
normalized growth (locus YGL167C, strain pmr1, stronger effect = lower value): 0.939
normalized growth (locus YGL173C, strain kem1, stronger effect = lower value): 0.924
normalized growth (locus YGL227W, strain vid30, stronger effect = lower value): 0.964
normalized growth (locus YGL240W, strain doc1, stronger effect = lower value): 0.821 (active)
normalized growth (locus YGL248W, strain PDE1, stronger effect = lower value): 0.9
normalized growth (locus YGL253W, strain hxk2, stronger effect = lower value): 0.91 (active)
normalized growth (locus YGR078C, strain PAC10, stronger effect = lower value): 0.914
normalized growth (locus YGR135W, strain pre9, stronger effect = lower value): 0.868 (active)
normalized growth (locus YGR252W, strain gcn5, stronger effect = lower value): 0.78
normalized growth (locus YHR013C, strain ard1, stronger effect = lower value): 0.956
normalized growth (locus YHR027C, strain rpn1, stronger effect = lower value): 0.944
normalized growth (locus YHR030C, strain SLT2, stronger effect = lower value): 0.978
normalized growth (locus YHR079C, strain IRE1 (second series), stronger effect = lower value): 0.964
normalized growth (locus YHR079C, strain IRE1, stronger effect = lower value): 0.983
normalized growth (locus YHR094C, strain hxt1, stronger effect = lower value): 0.969
normalized growth (locus YHR129C, strain ARP1, stronger effect = lower value): 0.966
normalized growth (locus YHR142W, strain chs7, stronger effect = lower value): 0.872 (active)
normalized growth (locus YHR200W, strain rpn10, stronger effect = lower value): 0.975
normalized growth (locus YIL066C, strain RNR3, stronger effect = lower value): 0.975
normalized growth (locus YIL073C, strain SPO22, stronger effect = lower value): 0.881
normalized growth (locus YIL125W, strain kgd1, stronger effect = lower value): 0.969
normalized growth (locus YIR030C, strain dcg1, stronger effect = lower value): 0.942
normalized growth (locus YJL092W, strain hpr5, stronger effect = lower value): 0.968
normalized growth (locus YJL095W, strain BCK1 (second series), stronger effect = lower value): 0.94
normalized growth (locus YJL095W, strain BCK1, stronger effect = lower value): 0.903 and 1
normalized growth (locus YJL115W, strain asf1, stronger effect = lower value): 0.969
normalized growth (locus YJL129C, strain trk1, stronger effect = lower value): 0.886
normalized growth (locus YJL134W, strain LCB3, stronger effect = lower value): 0.981
normalized growth (locus YJL154C, strain vps35, stronger effect = lower value): 0.964
normalized growth (locus YJL164C, strain tpk1, stronger effect = lower value): 0.933
normalized growth (locus YJL166W, strain qcr8, stronger effect = lower value): 0.844 (active)
normalized growth (locus YJL168C, strain set2, stronger effect = lower value): 0.958
normalized growth (locus YJL187C, strain SWE1 (second series), stronger effect = lower value): 0.926
normalized growth (locus YJL187C, strain SWE1, stronger effect = lower value): 0.983

From PubChem BioAssay AID1159580 (chemical genetic matrix, 2015)
